Compound activity as filed in PubChem.
In the library only some 21% were active in any assay of this set; here they are far more common.
Cycloheximide cs: affects cycloheximide protein synthesis inhibition readout, counter-screen. cell reporter, cycloheximide protein synthesis inhibition counterscreen. max response, %. 300,000 compounds, 12% hits; in the data active = max response mostly above about 13%, no sharp cut-off; inactive = mostly below about 14%; also: read at 38.3 µM for the half of the compounds with a filed dose
NS1 inh: influenza NS1 inhibition | Potency, µM (top dose mostly 46.1 µM) | 270,000 compounds, 0.4% hits; calls by dose curve; also: actives are rising curves; nearly all actives have a fitted effect of over 50% in size
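Recovery from NS1-induced slow growth read by OD600 in budding yeast switched to galactose assay medium (pH 6.0, -URA) at 1:100 dilution. Compound 23 nl per well; the matching strain lacking NS1 serves as control.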
FBPA Giardia inh: blocks Giardia fructose-bisphosphate aldolase activity; A8B2U2; purified Giardia FBPA; Potency, µM (highest dose often 59.6 µM), hits mostly inhibitors; 290,000 compounds, 0.71% hits; AID 2451; also: nearly all actives have a fitted effect of over 55% in size
Target sequence (A8B2U2 whole entry, looked up): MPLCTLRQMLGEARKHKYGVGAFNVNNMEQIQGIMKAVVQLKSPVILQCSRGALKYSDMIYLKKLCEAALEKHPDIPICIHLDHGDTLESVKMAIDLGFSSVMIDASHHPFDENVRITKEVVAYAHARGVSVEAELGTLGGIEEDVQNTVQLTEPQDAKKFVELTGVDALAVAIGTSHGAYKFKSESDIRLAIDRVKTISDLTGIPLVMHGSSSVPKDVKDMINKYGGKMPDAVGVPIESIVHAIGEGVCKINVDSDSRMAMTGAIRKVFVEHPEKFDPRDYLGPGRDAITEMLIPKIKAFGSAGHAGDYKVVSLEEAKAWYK
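Giardia FBPA (40 nM reagent) was preincubated 10 min at RT with compound (up to 57.5 uM final), then substrate plus GAPDH/TPI/NAD/arsenate coupling system with diaphorase/resazurin was added; resorufin fluorescence (525/598 nm) was read after 20 min.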
Pf growth 48h: P. falciparum growth inhibition at 48 hours (one generation) | P. falciparum luciferase growth in erythrocytes, 48 h | Potency, µM (top dose mostly 28.7 µM), most hits filed as inhibitors | 310,000 compounds, 5.9% hits | AID 504832
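Luciferase-expressing parasites in RBCs, 2% Hct / 0.1% parasitemia final; RPMI 1640 + 0.5% Albumax; 37 C, 5% CO2, one generation; luminescence read-out, lower signal = inhibition.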
Shiga toxin inh: inhibitors of Shiga toxin in Vero cells | Vero cells, Shiga toxin protein synthesis inhibition reporter | 290,000 compounds, 9.2% hits | inhibition, % at 38.7 µM; in the data active = inhibition mostly above about 28%, no sharp cut-off; inactive = mostly below about 43%
Pf growth 96h: P. falciparum growth inhibition at 96 hours | P. falciparum luciferase reporter growth, 96 h | 320,000 compounds, 6.9% hits | Potency, µM (doses to about 28.7 µM), most hits filed as inhibitors
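Compounds incubated with erythrocytes infected by luciferase-expressing P. falciparum (2% hematocrit, 0.05% parasitemia final) for 96 hours, 37 C in 5% CO2. Growth inhibition scored as decreased luciferase luminescence.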
A number is an active result; . = inactive; ? = inconclusive; / = not tested or not shown; [ ] = another dose, or the depositor's remark. Unless noted, calls follow the shape of the dose curve; as a rule, active = well fitted curve in the direction sought with a large enough effect; inconclusive = small, poorly fitted or top-dose-only effect, or another doubt; inactive = no such curve, though single readings can be large; an effect the other way counts as inactive or inconclusive.

SMILES | Cycloheximide cs | NS1 inh | FBPA Giardia inh | Pf growth 48h | Shiga toxin inh | Pf growth 96h
C/C(=N\OC(=O)c1c(-c2ccccc2Cl)noc1C)c1ccncc1 | . | . | . | . | . | .
Nc1nc(N)nc(-c2cc(Cl)ccc2Cl)n1 | . | / | . | . | . | 8.49µM
Cc1ccc(N2C(=O)c3ccc(N)cc3C2=O)cc1 | 29.8 | . | . | . | 66.7 | .
Cc1nn(C)cc1CN(C)C(=O)c1nn2c(c1Br)NC(c1cccs1)CC2C(F)(F)F (centres undefined) | . | . | . | 13µM | . | 5.2µM
O=C(Nc1ccsc1C(=O)NC1CCCCC1)c1ccc(F)cc1 | . | . | . | 1.65µM | . | 1.65µM
CC(=O)N1N=C(c2ccccc2)CC1c1ccc2c(c1)OCO2 (centres undefined) | . | . | . | . | . | .
Cc1ccc(CSc2ncn(-c3ccccc3)n2)cc1 | 36 | . | . | / | 86 | ?
CN1CCN(Cc2ccc(Sc3ccc(Cl)cc3)c([N+](=O)[O-])c2)CC1 | . | / | . | ? | . | 0.17µM
COC(=O)c1ccccc1C(=O)N1CCCC(CCC(=O)NCc2ccc(F)c(F)c2)C1 (centres undefined) | 40.8 | . | . | . | 92.8 | .
Cc1ccsc1C(=O)Nc1ccc(F)c([N+](=O)[O-])c1 | 35 | . | . | . | 53 | .
O=C(Nc1ccc(C(=O)NN2C(=O)c3ccccc3C2=O)cc1)c1ccccc1 | . | / | . | . | . | .
COC(=O)c1nn(-c2ccccc2)c2nnc(Cc3ccc(C)cc3)c(=O)n12 | . | . | . | . | . | .
C=CCn1c(C)nnc1SCC(=O)c1[nH]c(C)c(C(C)=O)c1C | . | / | . | ? | . | ?
CCOCCCN(C)C1CCN(C(=O)c2oc3ccccc3c2NC(=O)c2ccc(F)cc2)CC1 | . | . | / | . | . | ?
CN(c1ccccc1)P(=O)(N(C)c1ccccc1)N(C)c1ccccc1 | . | / | . | ? | . | ?
O=C(Nc1ccc2c(c1)OCO2)c1nn(-c2ccccc2)c(=O)c2ccccc12 | . | . | . | 12µM | . | 13µM
CCCOc1ccc(C(=O)NCc2ccco2)cc1 | 35 | . | . | ? | 74 | ?
O=C(Nc1ccc(S(=O)(=O)N2CCC(C(=O)NC3CCCCC3)CC2)cc1)c1ccco1 | . | . | . | ? | . | .
OCC(O)C(O)C(O)C(O)CO (centres undefined) | . | / | . | . | . | .
Cc1cccc(S(=O)(=O)NC(Cc2c[nH]c3ccccc23)C(=O)O)c1 (centres undefined) | . | . | . | . | . | .
COC(=O)CC1C2(C)CC34OC5(C)O[C@@]6(C7/C(=C(/OC)C(C)C)C(=O)OC(c8ccoc8)[C@@]7(C)C(OC(=O)C(C)C)C(OC)[C@]6(O5)[C@@]13C)C(OC)[C@]4(OC)C2OC(C)=O (some centres undefined) | / | / | . | / | / | /
O=C(CN1C(=O)/C(=C\c2ccccc2Br)Oc2ccccc21)NCCCN1CCOCC1 | . | . | / | . | . | 2.3µM
O=C(CNC(=O)Cc1cccc2ccccc12)NCc1ccc(F)cc1 | . | . | . | . | . | .
CCNC1=C(Cl)C(=O)c2ccccc2C1=O | . | ? | ? | / | . | .
Cc1ccc(NC(=S)NCc2ccc3c(c2)OCO3)cc1C | . | . | . | . | . | .
SMILES | Cycloheximide cs | NS1 inh | FBPA Giardia inh | Pf growth 48h | Shiga toxin inh | Pf growth 96h
O=C(NC1CCCC1)C(c1cc2c(cc1[N+](=O)[O-])OCO2)N1CCCC1 (centres undefined) | 18 | . | . | . | 66 | .
CCCCOc1cccc(C(=O)Nc2ccc(NC(=O)c3ccco3)cc2)c1 | . | . | . | . | . | .
COc1cccc(OCCNc2cc(N3CCOCC3)ccc2[N+](=O)[O-])c1 | 44 | . | . | . | . | 0.41µM
COc1ccc(C(=O)/C=C/Nc2cccc(O)c2)cc1 | . | . | . | . | . | /
CCOc1ccccc1C(=O)NCC(=O)N(C)Cc1cccnc1 | . | . | . | . | . | .
C=C1CCN(C(CC(C)C)C(=O)NCCCc2ccccc2)S(=O)(=O)c2ccccc21 (centres undefined) | . | / | . | / | . | /
CCCCn1c(N)c(N(CC(C)C)C(=O)CSc2nnc(-c3ccc(Cl)cc3)o2)c(=O)[nH]c1=O | / | / | / | . | / | .
C=C(Cl)COc1ccc2c(CCCC)cc(=O)oc2c1 | 25 | . | . | . | . | /
CC(=O)c1cccc(NC(=O)c2ccc(N(C)S(=O)(=O)c3ccc(C)cc3)cc2)c1 | . | . | / | ? | . | 8.3µM
C#CC[N+]1(CC#Cc2ccccc2)CCOCC1 | 16 | . | . | / | . | .
Cn1cc(C(=O)NCc2cccs2)c(=O)c2cc(S(=O)(=O)N3CCCC3)ccc21 | . | . | . | ? | . | .
COc1ccc(-c2cn3c(C)c(C(=O)Nc4cccc(C)n4)sc3n2)cc1 | 12.3 | . | . | ? | . | .
CCN1CCN(C(=O)c2ccc(C)c(S(=O)(=O)Nc3cccc(C)c3)c2)CC1 | . | . | / | . | . | .
CCCc1cc(C(=O)Nc2cccnc2)no1 | 72 | . | . | / | 89 | ?
O=S(=O)(c1ccccc1)N1CCC2(CCN(C(c3ccccc3)c3ccccc3)CC2)CC1 | / | / | . | / | / | /
CC(=O)n1c2ccccc2c2nc(NC(C)C)sc21 | 15.9 | . | . | / | . | .
COc1cc(OC)c(C2Nc3ccccc3NC3=C2C(=O)CC(C)(C)C3)cc1OC (centres undefined) | . | . | . | . | . | ?
CCNC(=O)COc1ccc(OCc2ccccc2)cc1 | 32 | . | . | . | 102 | .
C=CCn1c(SCC(=O)c2[nH]c(C)c(C(C)=O)c2C)nnc1-c1ccncc1 | . | . | . | . | . | /
CCOC(=O)C1=C(CC)NC2=C(C(=O)CCC2)C1c1ccc(OC)c(OC)c1 (centres undefined) | . | . | . | 7.38µM | . | /
CSCCC(NC(=O)c1ccccc1Cl)C(=O)Nc1cccc(S(=O)(=O)N2CCCC2)c1 (centres undefined) | / | / | / | 12µM | / | ?
Cc1ccc2cc3cc(C(=O)NCCCN4CCCC4)oc3nc2c1 | . | . | . | ? | . | .
COc1cc(/C=N/NC(=S)Nc2cccc(C(=O)O)c2)ccc1O | 12 | . | . | . | . | .
O=C(C1=C[C@H](c2ccc3c(c2)OCO3)C[C@H](OCc2ccc(CO)cc2)O1)N1CCCCCCC1 | . | . | . | ? | . | ?
COc1ccc(C(=O)Nc2cccc(NC(=O)c3cccs3)c2)cc1 | 24.7 | . | . | . | 20.3 | .
SMILES | Cycloheximide cs | NS1 inh | FBPA Giardia inh | Pf growth 48h | Shiga toxin inh | Pf growth 96h
O=C(CC12CC3CC(CC(C3)C1)C2)NCO | . | . | . | . | . | .[5.75 µM]
CCCc1ccc(C(=O)CN2C(=O)C(=O)N(C3CCCC3)C2=O)cc1 | / | / | / | . | / | .
O=C(c1ccc(Cl)cc1)N1CCN(CCc2ccccn2)CC1 | . | . | . | . | . | .
COc1cc(CN2CCN(C(=O)c3cccc4ccccc34)CC2)cc(OC)c1O | . | . | ? | . | / | 15µM
COc1cc2c(cc1NC(=O)C(C)Sc1cccc[n+]1[O-])oc1ccccc12 (centres undefined) | 75.5 | . | . | . | 79.0 | .
c1ccc(Oc2ccc3ccccc3n2)cc1 | 39 | / | . | . | 130 | .
O=C(/C=C/c1ccccc1)/C=C/c1ccccc1 | 50 | . | . | . | 134 | ?
O=C(/C=C/c1ccccc1Cl)NCc1ccccc1 | 29 | . | . | . | 51 | .
COc1ccccc1OCC(=O)Nc1ccc(S(=O)(=O)N2CCCC2)cc1 | . | . | . | . | . | .
